Key:
[1] = biological target: Homeodomain-interacting protein kinase 3 (Homo sapiens) (UniProt Q9H422); conditions: at 1 µM
[2] = biological target: Homeodomain-interacting protein kinase 3 (Homo sapiens) (UniProt Q9H422); conditions: at 10 µM
[3] = biological target: Tyrosine-protein kinase HCK (Homo sapiens) (UniProt P08631); conditions: at 1 µM
[4] = biological target: Homeodomain-interacting protein kinase 2 (Homo sapiens) (UniProt Q9H2X6); conditions: at 10 µM
[5] = biological target: T1, Serine/threonine-protein kinase haspin (Homo sapiens) (UniProt Q8TF76); conditions: at 1 µM
T1 sequence (whole entry): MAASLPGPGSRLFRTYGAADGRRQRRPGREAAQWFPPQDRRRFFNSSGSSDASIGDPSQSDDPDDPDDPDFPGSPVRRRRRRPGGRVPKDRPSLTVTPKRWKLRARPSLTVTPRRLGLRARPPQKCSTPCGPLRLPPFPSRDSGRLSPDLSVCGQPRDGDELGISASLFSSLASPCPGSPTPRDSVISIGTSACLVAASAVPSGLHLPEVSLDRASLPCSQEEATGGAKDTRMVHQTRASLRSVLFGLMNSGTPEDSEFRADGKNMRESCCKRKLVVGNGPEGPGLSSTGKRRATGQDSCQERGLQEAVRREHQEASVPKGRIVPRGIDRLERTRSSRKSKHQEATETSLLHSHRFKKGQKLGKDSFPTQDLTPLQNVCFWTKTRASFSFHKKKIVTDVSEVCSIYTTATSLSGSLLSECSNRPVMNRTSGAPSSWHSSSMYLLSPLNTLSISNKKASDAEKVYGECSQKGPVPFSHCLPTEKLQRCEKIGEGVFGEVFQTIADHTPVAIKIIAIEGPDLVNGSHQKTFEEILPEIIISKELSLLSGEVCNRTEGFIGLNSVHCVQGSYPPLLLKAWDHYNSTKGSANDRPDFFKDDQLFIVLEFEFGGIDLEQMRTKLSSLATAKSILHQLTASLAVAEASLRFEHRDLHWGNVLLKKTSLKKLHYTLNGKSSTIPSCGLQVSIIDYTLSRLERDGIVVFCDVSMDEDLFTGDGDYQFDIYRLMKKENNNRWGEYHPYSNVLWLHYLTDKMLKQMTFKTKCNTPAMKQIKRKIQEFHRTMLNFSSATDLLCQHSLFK

[6] = biological target: T1, Serine/threonine-protein kinase haspin (Homo sapiens); conditions: at 10 µM
[7] = biological target: Tyrosine-protein kinase HCK (Homo sapiens) (UniProt P08631); conditions: at 10 µM
[8] = biological target: Tyrosine-protein kinase HCK (Homo sapiens) (UniProt P08631); conditions: at 1 µM; remark: listed apart in the source
[9] = biological target: Insulin-like growth factor 1 receptor (Homo sapiens) (UniProt P08069); conditions: at 1 µM
[10] = biological target: Tyrosine-protein kinase HCK (Homo sapiens) (UniProt P08631); conditions: at 10 µM; remark: listed apart in the source

Homeodomain-interacting protein kinase 3 (Homo sapiens), sequence (Q9H422 whole entry, looked up): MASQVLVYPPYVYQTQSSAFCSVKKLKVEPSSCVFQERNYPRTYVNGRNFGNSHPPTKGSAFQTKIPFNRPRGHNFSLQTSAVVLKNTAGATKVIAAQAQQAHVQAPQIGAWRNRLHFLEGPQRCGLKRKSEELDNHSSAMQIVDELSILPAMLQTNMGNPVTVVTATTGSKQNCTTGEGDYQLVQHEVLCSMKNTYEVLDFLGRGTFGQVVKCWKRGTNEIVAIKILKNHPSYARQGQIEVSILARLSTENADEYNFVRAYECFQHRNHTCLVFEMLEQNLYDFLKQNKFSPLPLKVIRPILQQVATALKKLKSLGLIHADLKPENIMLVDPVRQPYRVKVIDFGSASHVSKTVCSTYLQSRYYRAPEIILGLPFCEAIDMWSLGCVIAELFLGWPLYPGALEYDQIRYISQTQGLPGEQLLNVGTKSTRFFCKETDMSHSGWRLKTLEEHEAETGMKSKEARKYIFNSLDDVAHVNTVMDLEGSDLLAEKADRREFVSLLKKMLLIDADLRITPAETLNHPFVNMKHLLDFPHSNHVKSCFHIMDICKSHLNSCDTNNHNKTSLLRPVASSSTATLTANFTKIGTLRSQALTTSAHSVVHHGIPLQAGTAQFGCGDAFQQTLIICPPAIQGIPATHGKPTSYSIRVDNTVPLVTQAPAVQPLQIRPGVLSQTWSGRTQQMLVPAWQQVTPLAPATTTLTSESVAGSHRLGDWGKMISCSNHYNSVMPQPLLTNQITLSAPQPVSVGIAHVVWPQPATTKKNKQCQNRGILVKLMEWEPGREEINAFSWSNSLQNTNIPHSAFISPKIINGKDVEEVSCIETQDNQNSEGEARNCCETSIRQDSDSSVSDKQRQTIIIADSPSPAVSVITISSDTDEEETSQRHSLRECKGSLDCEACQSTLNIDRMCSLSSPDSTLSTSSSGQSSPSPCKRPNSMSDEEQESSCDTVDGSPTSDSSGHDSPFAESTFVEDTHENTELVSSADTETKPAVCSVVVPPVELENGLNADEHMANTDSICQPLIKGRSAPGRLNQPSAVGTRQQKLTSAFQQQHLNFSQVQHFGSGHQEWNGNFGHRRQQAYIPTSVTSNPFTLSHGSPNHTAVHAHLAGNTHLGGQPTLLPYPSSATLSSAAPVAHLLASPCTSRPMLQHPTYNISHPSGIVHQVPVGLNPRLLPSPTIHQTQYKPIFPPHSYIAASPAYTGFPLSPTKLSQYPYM
Homeodomain-interacting protein kinase 2 (Homo sapiens), sequence (Q9H2X6 whole entry, looked up): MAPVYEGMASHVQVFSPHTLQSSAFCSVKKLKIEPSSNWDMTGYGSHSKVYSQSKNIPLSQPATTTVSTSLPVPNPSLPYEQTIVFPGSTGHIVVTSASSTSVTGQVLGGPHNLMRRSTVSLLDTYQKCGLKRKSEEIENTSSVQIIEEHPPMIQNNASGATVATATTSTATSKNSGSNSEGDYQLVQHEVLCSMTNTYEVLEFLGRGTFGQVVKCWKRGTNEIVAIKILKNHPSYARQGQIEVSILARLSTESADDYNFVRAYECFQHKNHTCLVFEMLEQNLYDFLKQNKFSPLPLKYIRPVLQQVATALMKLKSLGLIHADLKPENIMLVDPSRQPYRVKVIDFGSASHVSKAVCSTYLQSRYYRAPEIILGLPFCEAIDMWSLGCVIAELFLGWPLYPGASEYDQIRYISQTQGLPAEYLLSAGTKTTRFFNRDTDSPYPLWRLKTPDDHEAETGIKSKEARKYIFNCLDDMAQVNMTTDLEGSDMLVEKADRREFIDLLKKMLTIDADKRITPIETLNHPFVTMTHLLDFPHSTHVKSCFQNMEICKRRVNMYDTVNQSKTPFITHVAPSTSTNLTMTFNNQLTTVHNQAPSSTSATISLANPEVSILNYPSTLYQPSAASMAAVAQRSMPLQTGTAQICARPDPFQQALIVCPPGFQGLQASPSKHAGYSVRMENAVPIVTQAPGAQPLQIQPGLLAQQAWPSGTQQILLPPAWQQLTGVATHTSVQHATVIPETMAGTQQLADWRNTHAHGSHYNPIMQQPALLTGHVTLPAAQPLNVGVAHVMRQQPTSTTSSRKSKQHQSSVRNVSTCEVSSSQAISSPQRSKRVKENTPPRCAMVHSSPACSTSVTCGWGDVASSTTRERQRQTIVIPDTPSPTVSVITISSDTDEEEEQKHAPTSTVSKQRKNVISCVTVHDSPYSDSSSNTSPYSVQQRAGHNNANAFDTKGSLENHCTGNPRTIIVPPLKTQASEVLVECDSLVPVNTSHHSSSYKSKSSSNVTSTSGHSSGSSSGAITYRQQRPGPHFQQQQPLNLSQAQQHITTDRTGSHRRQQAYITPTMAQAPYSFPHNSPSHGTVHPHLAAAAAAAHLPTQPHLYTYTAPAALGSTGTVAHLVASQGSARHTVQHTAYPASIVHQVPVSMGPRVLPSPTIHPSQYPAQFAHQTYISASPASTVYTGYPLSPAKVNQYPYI
Tyrosine-protein kinase HCK (Homo sapiens), sequence (P08631 2-526 limits assumed): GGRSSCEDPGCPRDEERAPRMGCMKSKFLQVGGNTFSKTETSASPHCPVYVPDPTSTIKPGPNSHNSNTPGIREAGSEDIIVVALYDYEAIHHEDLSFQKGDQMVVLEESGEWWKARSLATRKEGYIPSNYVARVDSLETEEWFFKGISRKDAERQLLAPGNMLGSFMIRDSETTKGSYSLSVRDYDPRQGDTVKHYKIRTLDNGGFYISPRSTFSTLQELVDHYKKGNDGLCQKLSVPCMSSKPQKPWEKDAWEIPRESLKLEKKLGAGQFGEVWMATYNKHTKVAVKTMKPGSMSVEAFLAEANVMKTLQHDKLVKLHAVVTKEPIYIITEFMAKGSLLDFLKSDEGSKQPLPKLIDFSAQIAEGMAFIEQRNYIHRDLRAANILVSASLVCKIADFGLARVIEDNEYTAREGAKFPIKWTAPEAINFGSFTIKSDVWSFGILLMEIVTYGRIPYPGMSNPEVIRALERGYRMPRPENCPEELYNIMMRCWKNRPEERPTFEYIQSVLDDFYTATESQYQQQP
Insulin-like growth factor 1 receptor (Homo sapiens), sequence (P08069 31-736 limits assumed): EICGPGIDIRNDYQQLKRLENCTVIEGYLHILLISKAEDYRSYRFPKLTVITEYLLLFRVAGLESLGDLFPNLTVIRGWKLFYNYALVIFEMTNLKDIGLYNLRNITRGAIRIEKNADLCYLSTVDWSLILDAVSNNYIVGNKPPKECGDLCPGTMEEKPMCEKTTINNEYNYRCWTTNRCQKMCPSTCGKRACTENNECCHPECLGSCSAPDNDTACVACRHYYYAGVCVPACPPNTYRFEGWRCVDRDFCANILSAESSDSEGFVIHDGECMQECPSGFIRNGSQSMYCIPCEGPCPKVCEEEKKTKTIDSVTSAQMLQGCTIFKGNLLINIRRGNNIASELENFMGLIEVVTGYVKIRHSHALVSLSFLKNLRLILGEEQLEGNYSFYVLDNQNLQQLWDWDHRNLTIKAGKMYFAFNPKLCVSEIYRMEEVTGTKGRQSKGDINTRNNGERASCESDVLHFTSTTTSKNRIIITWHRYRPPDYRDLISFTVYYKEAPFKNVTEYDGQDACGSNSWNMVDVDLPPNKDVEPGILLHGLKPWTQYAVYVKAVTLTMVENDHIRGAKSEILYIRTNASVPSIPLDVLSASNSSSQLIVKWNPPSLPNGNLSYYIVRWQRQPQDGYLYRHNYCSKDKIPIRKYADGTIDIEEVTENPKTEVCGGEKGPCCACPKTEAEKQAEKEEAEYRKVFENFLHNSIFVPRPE
Insulin-like growth factor 1 receptor (Homo sapiens), sequence (P08069 741-1367 limits assumed): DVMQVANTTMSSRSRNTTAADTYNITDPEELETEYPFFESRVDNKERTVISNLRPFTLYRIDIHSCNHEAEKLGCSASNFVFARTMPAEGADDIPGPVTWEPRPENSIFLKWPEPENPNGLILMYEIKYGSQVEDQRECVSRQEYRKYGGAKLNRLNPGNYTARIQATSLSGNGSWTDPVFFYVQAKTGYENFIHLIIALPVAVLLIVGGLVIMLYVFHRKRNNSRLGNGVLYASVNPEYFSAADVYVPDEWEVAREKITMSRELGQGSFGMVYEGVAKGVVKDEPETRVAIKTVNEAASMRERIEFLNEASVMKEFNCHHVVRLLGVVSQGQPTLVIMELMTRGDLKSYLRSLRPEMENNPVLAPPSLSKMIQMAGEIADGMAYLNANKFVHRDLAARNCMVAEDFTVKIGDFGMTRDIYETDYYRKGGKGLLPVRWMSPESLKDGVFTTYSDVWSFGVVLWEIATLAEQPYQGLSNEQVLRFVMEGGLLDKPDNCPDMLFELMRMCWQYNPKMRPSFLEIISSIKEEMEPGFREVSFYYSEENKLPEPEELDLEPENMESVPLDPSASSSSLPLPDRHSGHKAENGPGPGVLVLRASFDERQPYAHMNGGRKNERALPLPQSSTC

Structure (SMILES) | residual activity [1] | residual activity [2] | residual activity [3] | residual activity [4] | residual activity [5] | residual activity [6] | residual activity [7] | residual activity [8] | residual activity [9] | residual activity [10]
CN[C@@H]1C[C@H]2O[C@@](C)([C@@H]1OC)n1c3ccccc3c3c4c(c5c6ccccc6n2c5c31)C(=O)NC4 | 74% | 27% | 0% |  |  |  |  |  |  | 
COc1cc(OC)c(/C=C2\C(=O)Nc3ccccc32)c(OC)c1 | 103% | 98% | 89% | 96% | 70% | 61% | 69% | 93% | 93% | 
O=[N+]([O-])/C=C/c1ccc2c(c1)OCO2 | 101% | 99% | 85% |  | 128% | 115% | 73% |  | 131% | 94%
O=C1Nc2ccc3ncsc3c2/C1=C/c1c[nH]cn1 | 31% | 4% | 58% | 4% | 3% | 1% | 19% | 67% | 132% | 24%
O=C1NC(=O)c2c1c1c3ccccc3n3c1c1c2c2ccccc2n1C1CCC3O1 | -2% | -2% | 76% | 26% | 50% | 22% | 94% | 92% | 73% | 83%
COc1ccc2c(c[n+](C)c3c4cc5c(cc4ccc23)OCO5)c1OC |  |  | 92% | 86% |  | 69% | 60% | 95% | 138% | 92%
c1cc(-c2cnn3cc(-c4ccc(OCCN5CCCCC5)cc4)cnc23)ccn1 |  | 45% | 64% | 14% | 38% | 4% | 18% | 32% |  | 4%
CC(C)(C)c1cc(C=C(C#N)C#N)cc(Br)c1O | 101% | 98% | 77% | 71% | 105% | 54% | 8% | 102% | 130% | 
CCc1nc(-c2ccc(OC)cc2)[nH]c1-c1ccncc1 |  |  | 72% |  | 45% | 4% | 64% | 115% | 112% | 104%
COC(=O)[C@@]1(O)C[C@H]2O[C@]1(C)n1c3ccccc3c3c4c(c5c6ccccc6n2c5c31)C(=O)NC4 | 54% | -4% | 3% | -1% | 8% | 5% | 1% | 1% | 77% | 4%
C[S+]([O-])c1ccc(-c2nc(-c3ccc(F)cc3)c(-c3ccncc3)[nH]2)cc1 (centres undefined) | 110% | 102% | 105% | 100% | 88% | 35% | 52% | 93% | 102% | 61%
O=c1[nH]c2ccccc2n1C1CCN(Cc2ccc(-c3nc4cc5[nH]cnc5cc4nc3-c3ccccc3)cc2)CC1 | 97% | 91% | 91% | 64% | 76% | 49% | 42% | 102% | 125% | 91%
N/C(=N\[N+](=O)[O-])N/N=C\c1ccc(-c2cccc([N+](=O)[O-])c2)o1 |  |  | 70% | 83% | 97% | 80% | 49% |  |  | 
CC(C)[C@H](CO)Nc1nc(Nc2cccc(Cl)c2)c2ncn(C(C)C)c2n1 |  | 77% | 20% | 36% | 100% | 94% | 4% | 30% | 98% | 4%
CCn1cnc2c(Nc3cccc(Cl)c3)nc(N[C@@H]3CCCC[C@@H]3N)nc21 | 99% | 80% | 24% | 47% | 48% | 3% | 4% | 24% | 95% | 4%
COc1ccc2c(c1)/C(=C/c1cnc[nH]1)C(=O)N2 |  | 49% | 71% |  | 37% | 13% | 33% |  |  | 49%
O=C1c2ccccc2-c2nc3nnnn3nc21 |  |  |  |  |  | 74% | 76% |  | 129% | 
COc1cc2ncnc(Nc3ccc(OCc4ccccc4)cc3)c2cc1OC | 100% | 96% | 35% | 84% | 77% | 45% | 19% | 90% | 120% | 83%
